From PubChem BioAssay (Tox21) come the findings set out here.

“And” between values parts separate entries of the source, which are not always exact repeats. Identical values can stand only once. Records with an inconclusive call do not appear. The source made the active and inactive calls. Calls follow the shape of the dose curve; as a rule, active = well fitted inhibition curve with a large enough effect in the repeat runs; inconclusive = weak or mixed curves; inactive = no such curve, though single readings can be large or run the other way.
% is scaled to controls: 0 for no effect and ±100 for the full control effect; potency is read from the fitted curve at half-maximal effect.

Chain of Cytochrome P450 2C9 (Homo sapiens) (P11712 whole entry, looked up): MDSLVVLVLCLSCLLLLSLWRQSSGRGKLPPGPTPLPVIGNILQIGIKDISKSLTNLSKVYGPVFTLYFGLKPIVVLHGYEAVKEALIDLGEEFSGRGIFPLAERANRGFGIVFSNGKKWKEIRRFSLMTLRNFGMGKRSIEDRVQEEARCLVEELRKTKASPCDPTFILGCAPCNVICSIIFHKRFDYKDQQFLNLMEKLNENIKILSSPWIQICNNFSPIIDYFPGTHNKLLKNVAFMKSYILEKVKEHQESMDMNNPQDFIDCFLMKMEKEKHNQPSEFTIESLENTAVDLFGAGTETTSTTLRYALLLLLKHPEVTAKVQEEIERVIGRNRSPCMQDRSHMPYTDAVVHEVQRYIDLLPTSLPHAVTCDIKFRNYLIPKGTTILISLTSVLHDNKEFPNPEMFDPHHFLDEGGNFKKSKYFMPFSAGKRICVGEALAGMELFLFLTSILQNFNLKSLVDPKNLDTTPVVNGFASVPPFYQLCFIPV

For this experiment, the target named is Cytochrome P450 2C9 (Homo sapiens) (UniProt P11712). Nature of the experiment: Cytochrome P450 Family 2 Subfamily C Member 9 (CYP2C9) small molecule antagonists: luciferase reporter qHTS assay (AID 1671198). Also: nearly all actives have a fitted effect of over 50% in size. The following applies: P450-Glo CYP2C9 enzyme assay, luciferin luminescence; series mostly up to 115 µM; activity change, negative = inhibition: at the top concentration. The source says:
U.S. Tox21 Program National Center for Advancing Translational Sciences [NCATS] U.S. Environmental Protection Agency [EPA] National Institutes of Environmental Health Sciences [NIEHS] National Toxicology Program [NTP] U.S. Food and Drug Administration [FDA] Tox21 Assay Overview: Cytochrome P450 (CYP) enzymes are membrane-bound hemeproteins that play a key role in metabolism of drugs and xenobiotics. Evaluation of the effect of chemicals on CYP isozymes is useful to minimize the adverse drug reactions and toxicities in drug development process. Tox21 chemicals were tested for their effect on CYP enzyme activities by using P450-Glo (TM) screening systems (Promega Corporation, Madison, WI). These systems provide a luminescent method containing proluciferin substrates and are converted to luciferin products by CYP isozymes. The luciferin products formed are detected with a luciferin detection reagent, and the amount of light produced is proportional to CYP activity. P450-Glo (TM) CYP2C9 screening system (Catalog. No. V9790) was used to detect the compounds that interfere in CYP2C9 activity.
Tox21 Assay Protocol Summary: Two ul of enzyme-substrate mix was dispensed into medium binding white/solid 1536-well plates (Greiner Bio-One North America Inc., Monroe, NC) using a BioRaptr Flying Reagent Dispenser (FRD, Beckman Coulter, Brea, CA). […] The assay plates were incubated at room temperature for 10 min. Then 2 ul of NADPH regeneration solution was added to each well of the assay plates using an FRD and incubated at 37C for 1 h. The reaction was stopped by adding 4 ul of detection reagent using an FRD and after 20 min incubation at room temperature the luminescence signal was measured using a ViewLux plate reader (Perkin Elmer, Shelton, CT). Data were expressed as relative luminescence units.
Regarding `S=C(SSC(=S)N1CCCCC1)N1CCCCC1`, the Potency was 6.92 µM (active). Regarding `CC(Cl)CN(C)C` (stereo not given), the “activity change, negative = inhibition” value is -0.0638% (inactive). For the compound `CC1CCC(C(C)C)C(OC(=O)c2ccccc2N)C1` (stereo not given), the Potency was 2.48 µM (active). Turning to `CCOC(=O)c1ccccc1S(=O)(=O)NC(=O)Nc1nc(Cl)cc(OC)n1`, the “activity change, negative = inhibition” value is -19.3% (inactive). `ClC1=C(Cl)C2(Cl)C3C(Cl)C(Cl)CC3C1(Cl)C2(Cl)Cl` (stereo not given): the Potency is 31.6 µM (active) and 20 µM (active). Still for that read-out and setting: then `Nc1ccc(Cl)cc1C(=O)c1ccccc1`, with 39.9 µM (active). The same measure, in the same setting: then `CCCOCC(=Nc1ccc(Cl)cc1C(F)(F)F)n1ccnc1`, with 5.03 µM (active).

In the case of `CC(C)CCCCCOC(=O)c1ccccc1C(=O)OCCCCCC(C)C`, the Potency was 12.5 µM (active). The same measure, in the same setting: then `CCS(=O)(=O)c1cccnc1S(=O)(=O)NC(=O)Nc1nc(OC)cc(OC)n1`, with 71 µM (active); and `Cc1c(Cl)c(=O)oc2cc(OP(=O)(OCCCl)OCCCl)ccc12`, with 3.89 µM (active); and `OC(Cc1ccccc1Cl)(Cn1cncn1)C1(Cl)CC1` (stereo not given), with 2 µM (active).

Take `O=[N+]([O-])c1c2ccccc2cc2ccccc12`: the Potency was 11.1 µM (active).

As for `N#CCCO`, the “activity change, negative = inhibition” value is -2.3% (inactive). Turning to `Cn1cc(C2=C(c3cn(C4CCN(Cc5ccccn5)CC4)c4ccccc34)C(=O)NC2=O)c2ccccc21`, the Potency is 3.09 µM (active). Still for that read-out and setting: then `CC(=O)O[C@H]1CC[C@@]2(C)C(=CC[C@@H]3[C@@H]2CC[C@]2(C)C(=O)CC[C@@H]32)C1`, with 31.7 µM (active); and `c1ccc2c(c1)[nH]c1cnccc12`, with 31.8 µM (active).

As for `O=[N+]([O-])c1cc([N+](=O)[O-])c2ccccc2c1`, the “activity change, negative = inhibition” value is 12.1% (inactive). With `CCCCN(CCCC)C(=S)[S-].CCCCN(CCCC)C(=S)[S-].[Zn+2]`, the Potency is 20 µM (active). As to `O=C(O)C1C2CCC(O2)C1C(=O)O` (stereo not given), the “activity change, negative = inhibition” value is -17.1% (inactive). For `CC(C)OC(=O)C(O)(c1ccc(Cl)cc1)c1ccc(Cl)cc1`, the Potency is 8.94 µM (active). On to `NC(=O)c1ccc(N)nc1`, for which the “activity change, negative = inhibition” value was -0.494% (inactive). As to `C=CCC1=C(C)C(OC(=O)C2C(C=C(C)C)C2(C)C)CC1=O` (stereo not given), the Potency is 6.71 µM (active). Same read-out and setting: to `Clc1ccc(C(c2ccccc2Cl)C(Cl)(Cl)Cl)cc1` (stereo not given) belongs 22.6 µM (active) and 10.4 µM (active); to `C[C@]12Cc3nonc3C[C@@H]1CC[C@@H]1[C@@H]2CC[C@@]2(C)[C@H]1CC[C@]2(C)O`, 24.5 µM (active). As for `CC(=[OH+])/C=C(/C)[O-].CC(=[OH+])/C=C(\C)[O-].CC(=[OH+])/C=C(\C)[O-].[Al]`, the “activity change, negative = inhibition” value is -10.4% (inactive). Turning to `Oc1c(Cl)c(Cl)cc(Cl)c1Cl`, the Potency is 21.8 µM (active). Same read-out and setting: then `CCN(CC)C(=S)[S-].CCN(CC)C(=S)[S-].[Zn+2]`, with 15.8 µM (active); and `CCCCCCCCCC[N+](C)(C)CCCCCCCCCC`, with 39.9 µM (active). `Cc1ccc(CCl)cc1`: the “activity change, negative = inhibition” value was -10.7% (inactive). Still for that read-out and setting: then `CCCN(CCC)CCc1c[nH]c2ccccc12`, with -16.5% (inactive); and `BrCBr`, with -9.19% (inactive). Consider `CC(C)[C@H](C(=O)OC(C#N)c1cccc(Oc2ccccc2)c1)c1ccc(OC(F)F)cc1` (stereo not given in full), for which the Potency was 3.99 µM (active).

With `CCCCCCCCCBr`, the “activity change, negative = inhibition” value is 4.22% (inactive). `CCOc1cc(C(C)(C)C)ccc1C1COC(c2c(F)cccc2F)=N1` (stereo not given): the Potency is 12.2 µM (active). `CCc1ccccc1C`: the “activity change, negative = inhibition” value is -3% (inactive). As for `ClC1=C(Cl)C2(Cl)C3C(Cl)C=CC3C1(Cl)C2(Cl)Cl` (stereo not given), the Potency was 35.6 µM (active). For `CS(=O)(=O)c1ccc(C(=O)C2C(=O)CCCC2=O)c([N+](=O)[O-])c1`, the Potency is 31.4 µM (active). Turning to `CCCCCCCCCCCCCCCCCCn1cc[n+](C)c1`, the Potency was 50 µM (active). Same read-out and setting: to `Oc1c(Br)c(Br)c(Br)c(Br)c1Br` belongs 35.8 µM (active); to `CC(=O)Nc1ccc2c(c1)Cc1ccccc1-2`, 25.6 µM (active).
